This passage reports growth inhibition results from PubChem BioAssay (NCI).

Assay [1] is described as follows: NCI Yeast Anticancer Drug Screen. Data for the rad50 strain (AID 155).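 Note: 0% = growth of vehicle-only cultures of the same strain.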 The following applies: S. cerevisiae rad50 strain growth inhibition; at 50.0 µM; stronger effect = higher value. A digest of the protocol: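 Compounds were tested on a yeast strain with an engineered DNA damage repair alteration; the reported value is growth inhibition normalised to vehicle treatment.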

Assay [2] is described as follows: NCI Yeast Anticancer Drug Screen. Data for the mec2-1 strain (AID 157). The following applies: S. cerevisiae mec2-1 strain, at 50.0 µM, stronger effect = higher value. A digest of the protocol:
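Compounds were applied to mec2-1 yeast cells. Their growth was then compared with that of vehicle-treated cultures to give growth inhibition.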

Assay [3] is described as follows: NCI Yeast Anticancer Drug Screen. Data for the sgs1 mgt1 strain (AID 161).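 Note: 0% = growth of cultures given vehicle only.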 The following applies: S. cerevisiae sgs1 mgt1 strain, at 50.0 µM, stronger effect = higher value. A digest of the protocol: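 Growth of a repair-deficient yeast mutant was monitored after compound treatment and expressed as inhibition relative to vehicle-treated cultures.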
Assay [4] is described as follows: NCI Yeast Anticancer Drug Screen. Data for the cln2 rad14 strain (AID 165).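 Note: 0% = growth equal to vehicle treated cultures.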 The following applies: S. cerevisiae cln2 rad14 strain, at 50.0 µM, stronger effect = higher value. A digest of the protocol: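 Strain: cln2 rad14 yeast, altered in cell cycle control and DNA damage repair. Read-out: growth inhibition vs vehicle.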
Assay [5] is described as follows: NCI Yeast Anticancer Drug Screen. Data for the bub3 strain (AID 167). Particulars: S. cerevisiae bub3 mutant strain, at 50.0 µM, stronger effect = higher value. The procedure, abridged:
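Growth of a checkpoint-deficient yeast mutant is measured after compound exposure. Values represent inhibition relative to vehicle.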

The nature of assay [6]: NCI Yeast Anticancer Drug Screen. Data for the mlh1 rad18 strain (AID 175). Particulars: S. cerevisiae mlh1 rad18 strain growth inhibition; at 50.0 µM; stronger effect = higher value. A digest of the protocol:
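A repair-deficient yeast strain is exposed to test compound, and growth is scored relative to vehicle-treated controls.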

SMILES strings stand for the structures. Several values for one entry are separate records, joined by “and”; a condition that tells them apart may be missing. Equal values may be shown once. Compounds without any hit were thinned out: in the full panel of roughly 79,000, 15% have a hit. Unmarked numbers belong to inactive results. Activity calls are given as the source filed them. Cut-off read from the data, not from the text of the source: active = growth inhibition above about 70%; inactive = the rest.

Regarding `CCN1C(=O)C=CC1=O`, the growth inhibition in assay [1] is 3.4% and -19.9%; in assay [2] it was -2.55% and 13.7%; in assay [3], 11.8% and -8.5%; in assay [4], 6.8% and -30%; in assay [5], 8.8% and -25.5%; in assay [6], 3.55% and -15.4%.

On to `Cc1cc(N(C)C)nc(N(C)C)n1`, for which the growth inhibition was -4.75% and -1.7% in assay [1]; -4.7% and -14.8% in assay [2]; -1.5% and -5.25% in assay [3]; -0.9% and -33.3% in assay [4]; 10.9% and -7.15% in assay [5]; 8.25% and -10.1% in assay [6].

As for `CCSC(SCC)C(OC(C)=O)C(OC(C)=O)C(COC(C)=O)OC(C)=O` (stereo not drawn), the growth inhibition is -2.1% and -16.1% in assay [1]; -2.3% and -2.8% in assay [2]; 8.1% and 4.4% in assay [3]; -40% and -18.2% in assay [4]; -7.25% and -3.55% in assay [5]; 16.6% and 10.9% in assay [6].

As to `CCCCCCCCCCCCCCCC[N+](C)(C)CCOC(C)=O`, the growth inhibition in assay [1] is 99.2% (active) and 99% (active); in assay [2] it was 99.5% (active); in assay [3] it was 99.5% (active); in assay [4] it was 98.9% (active) and 98.8% (active); in assay [5], 99.2% (active) and 99.3% (active); in assay [6], 99.5% (active) and 99.4% (active).

Turning to `O=C(O)CCSCc1ccccc1`, the growth inhibition in assay [1] is -25.6% and 8.85%; in assay [2], 0.7% and -6.9%; in assay [3], -23.1% and 1.55%; in assay [4] it was -31% and -3.5%; in assay [5], -31.4% and -0.2%; in assay [6], -30.3% and -16.1%.

As to `CC(=O)OC(COC(=O)c1ccccc1)C(OC(C)=O)C(OC(C)=O)C(COC(=O)c1ccccc1)OC(C)=O` (stereo not drawn), the growth inhibition was 3.7% and 3.5% in assay [1]; -7.8% and 2.5% in assay [2]; -7.65% and -9.85% in assay [3]; -18.9% and -21.4% in assay [4]; -3.3% and -2.7% in assay [5]; 5.45% and 17% in assay [6].

Regarding `CC/C(=N/NC(N)=O)C1=CCCCC1`, the growth inhibition in assay [1] was -5.6% and 3.4%; in assay [2] it was -3.7% and -0.85%; in assay [3], -1.5% and -15.2%; in assay [4] it was -35.5% and -33.9%; in assay [5], -15.2% and -9.7%; in assay [6] it was -0.4% and -14.7%.

In the case of `O=C(O)c1cc(N=C=S)ccc1-c1c2ccc(=O)cc-2oc2cc(O)ccc12`, the growth inhibition was 6.3% and 32.9% in assay [1]; 3.7% and 31.5% in assay [2]; -4.85% and 15.3% in assay [3]; 6% and 16.6% in assay [4]; -9.75% and -4.1% in assay [5]; 4.95% and 45.9% in assay [6].

With `CCOC(=O)C(c1ccccc1)c1cccc(C(C(=O)OCC)c2ccccc2)n1` (stereo not drawn), the growth inhibition in assay [1] is 3.1% and 8.55%; in assay [2], 0.2% and 0.1%; in assay [3], -16.9% and -33.5%; in assay [4], -3.05% and -41.7%; in assay [5], 1.8% and -3.6%; in assay [6], 17.6% and -13.7%.

Regarding `O=CNc1ccc(C(F)(F)F)cc1`, the growth inhibition was -16.9% and 16.4% in assay [1]; -6.85% and -3.6% in assay [2]; -3.3% and 6.35% in assay [3]; -10.9% and 14.7% in assay [4]; -8.8% and 25.4% in assay [5]; 5.3% and 10.9% in assay [6].

Turning to `O=C(OC(=C(c1ccccc1)c1ccccc1)c1ccccc1)c1ccccc1`, the growth inhibition in assay [1] was 12.8% and -6.95%; in assay [2], -0.2% and -10.2%; in assay [3], -4.45% and 15.2%; in assay [4], -9.6% and -22.2%; in assay [5], -0.05% and 5.6%; in assay [6] it was 11.2% and 20.4%.

Regarding `CCC(C(=O)O)c1ccccc1` (stereo not drawn), the growth inhibition in assay [1] was 10.7% and 12.6%; in assay [2], 5.4% and 3.95%; in assay [3] it was 9.4% and 1.25%; in assay [4], -12.2% and -29.8%; in assay [5] it was -19.6% and -1.9%; in assay [6] it was 22.4% and 2.4%.

For the compound `O=C1C(c2ccccc2)=C(c2ccccc2)C(c2ccccc2)=C1c1ccccc1`, the growth inhibition in assay [1] was 36.6% and 12.2%; in assay [2], -3.9% and 8.35%; in assay [3] it was 15.8% and 25.2%; in assay [4], -14% and -2.4%; in assay [5], 0.25% and 12.2%; in assay [6] it was 18.7% and 8.9%.

Turning to `COC(=O)C1(C)CCCC2(C)c3cc(OC)ccc3C=CC12` (stereo not drawn), the growth inhibition in assay [1] is 14.5% and 6.75%; in assay [2], -1.8% and 8.1%; in assay [3] it was -0.6% and 2.55%; in assay [4], -0.6% and 4.75%; in assay [5], 2.5% and 21.5%; in assay [6], 4.45% and 1.2%.

As to `CCCN=C(N)C(N)=NCCC` (tested in a mixture with another compound), the growth inhibition in assay [1] is 0.4% and 6.5%; in assay [2], -3.95% and 7.35%; in assay [3], 9% and 26.4%; in assay [4] it was -21.4% and 7.55%; in assay [5], 12.6% and 3.75%; in assay [6], 6.65% and 10%.

`COCC1OC(OC)C(OC)C(OC)C1OC` (stereo not drawn): the growth inhibition in assay [1] is -4.45% and 3.1%; in assay [2] it was -13% and -0.5%; in assay [3], 8.35% and -0.1%; in assay [4], -49.7% and 1.25%; in assay [5], -21.1% and 1.3%; in assay [6] it was -4.8% and -4.25%.

Turning to `Cc1cc(C)c(C(=O)C(C)C(c2ccccc2)c2ccc(Cl)cc2)c(C)c1` (stereo not drawn), the growth inhibition was -16.4% and -14.6% in assay [1]; -19.2% and -5.7% in assay [2]; -12.8% and -16.1% in assay [3]; 17.8% and -2.55% in assay [4]; -8.7% and -10.6% in assay [5]; -15.2% and -2.45% in assay [6].

In the case of `NC(Cc1cnc[nH]1)C(=O)O` (stereo not drawn), the growth inhibition is -15.4% and 3.95% in assay [1]; -27.9% and 0.2% in assay [2]; 2.35% and 16.4% in assay [3]; -0.05% and 3.55% in assay [4]; -4.35% and 3.9% in assay [5]; -20.9% and -3.1% in assay [6].
